In PubChem BioAssay AID1851 (National Center for Advancing Translational Sciences (NCATS), 2009):
Several values for one entry are separate records, joined by “and”; a condition that tells them apart may be missing. Equal entries are not always repeated. Among all 16,000 compounds or so, about 2,600 (16%) were called active. Another 20% or so got no clear call; they are omitted. Calls come from the whole dose curve; as a rule, active = well fitted curve in the direction sought with a large enough effect; inconclusive = small, poorly fitted or top-dose-only effect, or effect the other way; inactive = no such curve, though single readings can be large or run the other way. Only a sample is shown.
% is set by controls: 0 for no effect and ±100 for the full control effect.

Each compound was assayed against Cytochrome P450 2D6 (Homo sapiens) (UniProt P10635) (assay: Cytochrome panel assay with activity outcomes). Conditions: recombinant CYP, pro-luciferin dealkylation, luminescence, p450-cyp2d6; series mostly up to 57.1 µM.
Sequence of Cytochrome P450 2D6 (Homo sapiens) (P10635 whole entry, looked up): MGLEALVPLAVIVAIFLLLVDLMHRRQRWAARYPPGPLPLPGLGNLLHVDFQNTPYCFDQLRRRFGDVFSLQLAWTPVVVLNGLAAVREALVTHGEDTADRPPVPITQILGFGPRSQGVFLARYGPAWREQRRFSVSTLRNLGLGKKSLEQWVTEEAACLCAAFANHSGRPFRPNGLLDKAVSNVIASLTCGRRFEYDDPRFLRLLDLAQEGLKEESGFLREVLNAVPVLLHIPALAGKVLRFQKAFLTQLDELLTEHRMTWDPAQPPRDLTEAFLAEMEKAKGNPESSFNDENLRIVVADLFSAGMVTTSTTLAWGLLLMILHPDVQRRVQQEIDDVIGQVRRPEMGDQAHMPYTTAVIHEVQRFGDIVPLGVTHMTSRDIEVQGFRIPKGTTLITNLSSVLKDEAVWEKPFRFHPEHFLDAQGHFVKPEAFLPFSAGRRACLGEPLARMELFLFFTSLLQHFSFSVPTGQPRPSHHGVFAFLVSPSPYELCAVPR
With `CNC(=O)c1c(I)c(C(=O)NCC(=O)Nc2c(I)c(C(=O)O)c(I)c(C(=O)NCCO)c2I)c(I)c(N(C)C(C)=O)c1I` the AC50 was “inactive”. For `C=C1CC[C@H](O)C/C1=C/C=C1\CCC[C@]2(C)[C@H]1CC[C@H]2[C@@H](C)/C=C\[C@@H](C)C(C)C`, the AC50 was “inactive”. For `N=c1n(CCN2CCOCC2)c2ccccc2n1CC(=O)c1ccc(Cl)c(Cl)c1`, the AC50 was 2 µM (active). With `CO/N=C\[C@@H](NS(=O)(=O)c1ccc(C)cc1)[C@H](C)/C=C\CC(=O)OC` the activity, negative = inhibition was -13.5% [at 11.4 µM] (inactive). With `Cc1cc(C)c(S(=O)(=O)N2CCN(c3ccc([N+](=O)[O-])c(NCc4ccco4)c3)CC2)c(C)c1` the AC50 was “inactive”. With `C[C@@H]1c2ccccc2CN1CC1=NCCN1` the AC50 was “inactive”. For `CS(=O)(=O)N1CCC2(CC1)CN(C(=O)Nc1cccc(C#N)c1)C2`, the AC50 was “inactive”. In the case of `CCOc1ccc(-c2c[n+](=O)c3c(n2[O-])CCCC3)c(OCC)c1`, the AC50 was “inactive”. For `COC(=O)c1ccc(C#CC(NP(=O)(c2ccccc2)c2ccccc2)c2ccccc2)cc1` (stereo not given), the AC50 was “inactive”. With `CCCCN1C(=O)C(NC(=O)CC(C)C)(C(F)(F)F)C2=C1CC(C)(C)CC2=O` (stereo not given) the AC50 was “inactive”. For `C/C(CCN1CCCc2nc(C)c(C)cc21)=N\OC[C@@H](C)[C@H](OCc1ccccc1)C(C)C`, the activity, negative = inhibition was 0.76% [at 11.4 µM] (inactive). `CCOc1ccc(NC(=O)N2CCC(c3ccc(C)cc3)C2)cc1` (stereo not given) was tested, and the AC50 was “inactive”. With `C[C@]12C=CC(=O)C=C1CC[C@@H]1[C@H]3C[C@@H](O)[C@](O)(C(=O)CO)[C@@]3(C)C[C@H](O)[C@]12F` the AC50 was “inactive”. For `CSC1(SC2=NCCN2)SC2(NCCN2)S1`, the AC50 was 3.98 µM (active). `O=c1c(-c2ccccc2)nc2cnc(N3CCOCC3)nc2n1C[C@H]1CCCO1` was tested, and the AC50 was “inactive”. In the case of `CCS(=O)(=O)N1CCN(c2c(Cl)cccc2[N+](=O)[O-])CC1`, the AC50 was “inactive”. `CCOc1c(OC(C)=O)ccc(/C=C/c2ccc3cccc(OC(C)=O)c3n2)c1[N+](=O)[O-]` was tested, and the AC50 was 10 µM (active). In the case of `COc1ccc(CC(NC(C)=O)C(=O)NC2CCN(C(=O)Nc3ccc(Cl)cc3)CC2)cc1OC` (stereo not given), the AC50 was “inactive”. With `O=C(C1CCN(S(=O)(=O)N2CCOCC2)CC1)N1CCN(c2ccccc2)CC1` the AC50 was “inactive”. In the case of `Cc1noc(C)c1-c1ccc2ncnc(N3CCN(C)CC3)c2c1`, the AC50 was “inactive”. With `N#CCCn1c(=O)cnc2cnc(N3CCOCC3)nc21` the AC50 was “inactive”. `Cc1noc(C)c1C(=O)N1CCC2(CCCN(Cc3nccs3)C2)CC1` was tested, and the AC50 was “inactive”. In the case of `COc1ccc2[nH]cc(CCNc3nc(-c4ccoc4)nc4ccccc34)c2c1`, the AC50 was 12.6 µM (active). With `CCOC(=O)c1ccc(N)cc1` the AC50 was “inactive”. For `CCCC[S@@](=N)(=O)CC[C@@H](N)C(=O)O`, the AC50 was “inactive”. For `COc1ccc(NC(=O)c2ccc(COc3ccccc3)o2)cc1`, the AC50 was “inactive”. With `O=C(c1cccc(F)c1)N1CCC2(CCN(Cc3ccccc3)CC2)CC1` the AC50 was 7.94 µM (active). `Cc1ccc(C(=O)NC(=S)Nc2cc(-c3nc4ccccc4s3)ccc2C)cc1` was tested, and the AC50 was “inactive”. `Cc1snc(SCC(=O)N/N=C(\N)COc2cccc(C(F)(F)F)c2)c1C#N` was tested, and the AC50 was “inactive”. `OC[C@@H]1NC[C@@H](O)[C@H]1O` was tested, and the AC50 was “inactive”. With `Cc1csc(NC(=O)CCNS(=O)(=O)c2ccc3c(c2)c(=O)n(C)c(=O)n3C)n1` the AC50 was “inactive”. With `CCCNC(=O)OC[C@H]1O[C@@H](CCO/N=C\[C@@H](NS(=O)(=O)c2ccc(C)cc2)[C@H](C)/C=C\CC(=O)OC)C=C[C@@H]1Oc1ccc(OC)cc1` the activity, negative = inhibition was -7.16% [at 11.4 µM] (inactive). For `NC[C@](O)(CS(=O)(=O)O)c1ccc(Cl)cc1`, the AC50 was “inactive”. `O=C(COc1ccc2ccccc2c1)Nc1ccc(Cc2ccncc2)cc1` was tested, and the AC50 was 0.355 µM (active). For `COc1ccc(CCNC(=O)CC(NS(=O)(=O)c2ccc(NC(C)=O)cc2)C(C)C)cc1OC` (stereo not given), the AC50 was “inactive”. `Cn1cccc1C(=O)N1CCC2(CCN(Cc3nccs3)CC2)CC1` was tested, and the AC50 was “inactive”. In the case of `CCOc1ccc(C(C)=O)cc1N1C(=O)C2C3C=CC(C3=C(C)C)C2C1=O` (stereo not given), the AC50 was “inactive”. For `N=C(N)SCCc1ccncc1`, the activity, negative = inhibition was -9.64% [at 11.4 µM] (inactive). For `CCN(CC)C(=O)C1=C(C)NC(=S)NC1c1cn(-c2ccccc2)nc1-c1ccc(Cl)cc1` (stereo not given), the AC50 was “inactive”. For `CC(C)(C)NS(=O)(=O)c1ccc(NC(=O)C(Sc2ccccc2)c2ccccc2)cc1` (stereo not given), the AC50 was 3.55 µM (active). For `CCN1CCN(S(=O)(=O)c2ccc(Cl)c(C(=O)Nc3nnc(CC(C)C)s3)c2)CC1`, the AC50 was “inactive”. In the case of `CCOC(=O)C(Sc1ncnc2c1sc1nc(N3CCOCC3)c3c(c12)CCCC3)c1ccccc1` (stereo not given), the AC50 was “inactive”. `COc1ccccc1-c1cc(-n2ccnc2)ncn1` was tested, and the AC50 was 12.6 µM (active). With `O=[N+]([O-])c1ccc(N2CCC(=NOCc3ccc(Cl)cc3)CC2)cc1` the AC50 was “inactive”. `CS(=O)(=O)N1CCC2(CC1)CN(c1ccc(-c3ccccc3)cc1)C2` was tested, and the AC50 was “inactive”. In the case of `COc1ccc(C(=O)n2c(SC)nc3cc4c(cc32)OCCO4)cc1`, the AC50 was “inactive”. With `Cc1ccc(Nc2ccc(-n3ccnc3)nn2)cc1C` the AC50 was 2.51 µM (active). For `N#CC(CC(=O)O)=C(c1ccccc1)c1ccccc1`, the activity, negative = inhibition was 9.93% [at 11.4 µM] (inactive). For `Cn1c[n+](C)cc1/C=N/O`, the AC50 was “inactive”. With `CCCCCOc1ccc(NC(=O)C(=O)NCCC2=CCCCC2)cc1` the AC50 was “inactive”. In the case of `CC(C)NC(=O)N1CC[C@@]2(CCCN(C(=O)c3cccn3C)C2)C1`, the AC50 was “inactive”. For `Cc1cccc(C(=O)N2CCN(c3ccc([N+](=O)[O-])c(NCc4ccco4)c3)CC2)c1`, the AC50 was “inactive”. `Cc1c(-c2c(C#N)c(N)nc3c2CCCCCC3)cnn1C` was tested, and the AC50 was “inactive”. In the case of `CCOc1ccc(CSC(CC(=O)O)C(=O)O)cc1` (stereo not given), the AC50 was “inactive”. `COc1ccc(Cl)cc1NC(=O)NCCCl` was tested, and the AC50 was “inactive”. In the case of `O=C(CN(Cc1ccccc1Cl)C(=O)c1ccc(CN2CCOCC2)o1)NCC1CCCO1` (stereo not given), the AC50 was 7.08 µM (active). In the case of `C=C(CC1([C@@H](NP(=O)(c2ccccc2)c2ccccc2)[C@H]2C[C@@H]2CCCC)CC1)c1ccccc1`, the AC50 was “inactive”. In the case of `O=C(CCn1c(=S)[nH]c2ccccc2c1=O)NCCCN1CCOCC1`, the AC50 was “inactive”. `CC(C)(C)c1cc(Br)c(O)c(CN(Cc2cc(C(C)(C)C)cc(Br)c2O)C2CCCCC2)c1` was tested, and the AC50 was 0.2 µM (active). With `O=C(OCCN1CCCCC1)c1c[nH]c2ccccc12` the AC50 was “inactive”. For `CCc1c(C)c2c(C)[nH]nc2oc1=O`, the AC50 was “inactive”. `N#CC(c1ccccc1F)(c1ncc(C(F)(F)F)cc1Cl)N1CCOCC1` (stereo not given) was tested, and the AC50 was “inactive”. With `COc1ncc2ncc(=O)n(CCC#N)c2n1` the AC50 was “inactive”. With `CC(C)=CCC/C(C)=C/CO/N=C1/[C@H]2O[C@@H]2[C@@H](O)[C@H]2[C@H]1CCn1c(=O)n(-c3ccccc3)c(=O)n12` the activity, negative = inhibition was -3.53% [at 11.4 µM] (inactive). For `CCCCC1(C)NC(=O)c2c(C)sc(C(=O)OCC)c2N1` (stereo not given), the AC50 was “inactive”. `COc1ccccc1CNc1ccnc(-c2cccc(C#N)c2)n1` was tested, and the AC50 was 25.1 µM (active). With `CN(Cc1ccccc1)S(=O)(=O)c1ccc(OCC(=O)N2CCOCC2)cc1` the AC50 was “inactive”. `Cc1ccc(C)c2sc(NC(=O)c3ccc(N4CCCCC4)c([N+](=O)[O-])c3)nc12` was tested, and the AC50 was “inactive”. In the case of `NC(=NCc1ccccc1)NC(=O)c1nc(Cl)c(N)nc1N`, the AC50 was 15.8 µM (active) and 5.01 µM (active). `OCCNc1ncnc2c1ncn2[C@@H]1O[C@@H](CO)[C@H](O)[C@@H]1O` was tested, and the activity, negative = inhibition was 3.15% [at 11.4 µM] (inactive). For `NCCCCCCNS(=O)(=O)c1cccc2ccccc12`, the AC50 was “inactive”. For `Cc1ccc(-c2nnc(-c3ccc(NC(=O)c4cccs4)cc3)o2)cc1`, the AC50 was “inactive”. In the case of `O=C1c2ccccc2C(=O)C1c1ccccc1`, the AC50 was “inactive”. With `COC(=O)[C@H](C)NC(=O)[C@@H](C)CO` the activity, negative = inhibition was -0.424% [at 11.4 µM] (inactive). In the case of `O=c1[nH][nH]cc1C=Nc1ccccc1O`, the AC50 was “inactive”. For `COC(=O)C1=C(C)C(c2ccc(OC)cc2)NC(=S)N1` (stereo not given), the AC50 was “inactive”. In the case of `CCOC(=O)CNC(=O)c1cccnc1`, the AC50 was “inactive”. In the case of `CO/N=C(\C)CCN1CCCCc2nc(C)c(C)cc21`, the AC50 was 3.98 µM (active). For `Cc1ccc(C)c(Nc2nc3nonc3nc2N2CCOCC2)c1`, the AC50 was “inactive”. With `O=C(NCc1ccccc1)C12CN(Cc3ccccc3)CC1C(c1cccc([N+](=O)[O-])c1)=NO2` (stereo not given) the AC50 was 5.01 µM (active). With `O=C(CSc1nncn1-c1ccccc1)Nc1ccc(N2CCOCC2)cc1` the AC50 was “inactive”. With `COC(=O)[C@@H]1[C@@H]2C[C@H]3c4[nH]c5ccccc5c4CCN3C[C@@H]2CC[C@@H]1OS(=O)(=O)O` the activity, negative = inhibition was -18.5% [at 11.4 µM] (inactive). In the case of `CN(C)c1ccc(-c2cncnc2NCCc2cnc[nH]2)cc1`, the AC50 was 5.01 µM (active). For `COC(=O)[C@@]1(Cc2ccc(F)cc2)[C@H]2c3cc(C(=O)N4CCCC4)n(CCc4ccc(O)c(O)c4)c3C[C@H]2CN1C(=O)c1ccccc1`, the AC50 was 12.6 µM (active). In the case of `C=CCNC(=O)/C(=C\c1ccc2c(c1)OCO2)NC(=O)c1ccc(Br)cc1`, the AC50 was 25.1 µM (active). In the case of `COc1ccc2[nH]cc(CCNc3ncnc4ccc(-c5ccccc5OC)cc34)c2c1`, the AC50 was 3.98 µM (active). `COc1ccc2oc(=O)c(C(=O)Oc3ccc(NC(C)=O)cc3)cc2c1` was tested, and the AC50 was “inactive”. `CS/C(N)=N/N=C/c1ccc([N+](=O)[O-])cc1` was tested, and the AC50 was “inactive”. With `O=C1c2ccccc2C(=O)N1CC1CCCO1` (stereo not given) the AC50 was “inactive”. In the case of `COc1cccc(-c2[nH]nc3c2C(c2ccsc2)C(C#N)=C(N)O3)c1` (stereo not given), the AC50 was “inactive”. For `COc1cccc(Cn2c(=O)c(CCc3ccccc3)nc3cncnc32)c1`, the AC50 was “inactive”. `CNC(=O)COC(=O)c1cc2c(C)nn(-c3ccc(F)cc3)c2s1` was tested, and the AC50 was “inactive”. `O=C(c1cn(-c2ccccc2)nc1-c1cccs1)N1CCOCC1` was tested, and the AC50 was “inactive”. `COc1ccccc1CNc1ccnc(-c2ccc3c(c2)OCO3)n1` was tested, and the AC50 was 0.794 µM (active). In the case of `C=CCNC(=S)Nc1ccc2nc(C)c(C)nc2c1`, the AC50 was “inactive”. `COC(=O)c1cnn(C(=O)c2cc(OC)ccc2Br)c1N` was tested, and the AC50 was “inactive”. With `Cc1cc(NC(=O)CSc2ccc3nnc(-c4ccc(F)cc4)n3n2)no1` the AC50 was “inactive”. In the case of `N#Cc1cccc(-c2ccc3ncnc(NC4CCNCC4)c3c2)c1`, the AC50 was “inactive”. In the case of `CC(C)NC(=O)N1CC2(CCN(S(=O)(=O)c3ccccc3)CC2)C1`, the AC50 was “inactive”. For `Clc1ccccc1-c1nccc(-n2ccnc2)n1`, the AC50 was 7.94 µM (active). `COc1ccc2c(c1)c(CC(=O)N1CCOCC1)c(C)n2C(=O)c1ccc(Cl)cc1` was tested, and the AC50 was “inactive”. For `C(=N\N1CCN(C2c3ccccc3-c3ccccc32)CC1)/c1cccnc1`, the AC50 was 0.631 µM (active). In the case of `Cc1cc(NC(=O)CSc2nc3ccsc3c(=O)n2Cc2ccccn2)n[nH]1`, the AC50 was “inactive”. In the case of `Nc1ccc(C(=O)NCC(=O)O)cc1`, the activity, negative = inhibition was 2.31% [at 25.6 µM] (inactive). `COC(=O)C1=C(C)NC(C)=C(C(=O)OC(C)C)[C@H]1c1cccc2nonc12` was tested, and the AC50 was “inactive”. For `CCc1cc2cc(C)c(C)cc2nc1SCC(=O)NNC(=O)c1ccco1`, the AC50 was “inactive”. For `Cc1ncc(N=Nc2ccccc2Cl)c(-c2ccccc2)n1`, the AC50 was “inactive”. In the case of `Cc1nn(-c2ccccc2)c(-c2ccccc2)c1C(=O)O`, the AC50 was “inactive”. In the case of `CC(C)NC[C@H](O)c1cc(O)cc(O)c1`, the AC50 was “inactive”. In the case of `CO[C@@]12C[C@@H](COC(=O)c3cncc(Br)c3)CN(C)[C@H]1Cc1cn(C)c3cccc2c13`, the AC50 was 39.8 nM (active) and 20 nM (active).
